# Laboratory results taken from PubChem BioAssay AID2113 (National Center for Advancing Translational Sciences (NCATS), 2009).
# Several values for one entry are separate records, joined by “and”; a condition that tells them apart may be missing. Identical values can stand only once. Inconclusive results are not listed. A call without a number means that no potency is given here. Activity calls are given as the source filed them. Calls come from the whole dose curve; as a rule, active = well fitted curve in either direction with a large enough effect; inconclusive = small, poorly fitted or top-dose-only effect; inactive = no such curve, though single readings can be large or run the other way.
# Target: Lysosomal alpha-glucosidase (Homo sapiens) (UniProt P10253)
# Experiment: Confirmation of Inhibitors and Activators of Human alpha-Glucosidase From Spleen Homogenate;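 for potency: fluorescence of 4-methylumbelliferone released from a fluorogenic glucopyranoside substrate at pH 5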
# Details: alpha-glucosidase enzyme activity; series mostly up to 60.5 µM
# Summary of the method: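 Compounds titrated against spleen-homogenate alpha-glucosidase, pH 5.0, 1 mM 4-MU-glucoside substrate, 37 C for 40 min. Fluorescence after pH 10 stop, normalised to no-enzyme and enzyme controls; Hill-equation AC50.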
# Potency is the fitted concentration of half-maximal effect.
row,Structure (SMILES),Potency
1,O=C1CC(N2CCN(c3cccc(C(F)(F)F)c3)CC2)C(=O)N1c1ccc(F)cc1 (centres undefined),inactive
2,CCCN1CNc2c(c(=O)[nH]c(=S)n2CCc2c(OC)cccc2OC)C1,inactive
3,O=C(Nc1cc(S(=O)(=O)N2CCOCC2)ccc1N1CCCC1)c1cc(=O)[nH]c2ccccc12,inactive
4,CC(=O)c1ccc(S(=O)(=O)N2CCOCC2)cc1,inactive
5,O=C1Cc2cc(S(=O)(=O)N3CCN(c4ccc(O)cc4)CC3)ccc2N1,6.68 µM [inhibitor] (active)
6,Cc1cc(C)nc(SCc2cc(=O)c(OC(=O)c3ccco3)co2)n1,inactive
7,C(=C/c1nccc2c1[nH]c1ccccc12)/c1ccc2c(c1)OCO2,inactive
8,Cc1cccc(-n2c(N)cc(=O)[nH]c2=S)c1C,inactive
9,CN(C)C=Nc1nc2ccccc2nc1N1CCCC1,inactive
10,Cc1cccc2cc3c(NC(=O)c4ccccn4)nn(C)c3nc12,inactive
11,O=S(=O)(c1ccccc1)N1CCNCC1,inactive
12,CN1c2ccccc2-c2nc3ccccc3n2C1c1ccccn1 (centres undefined),14.1 µM (active)
13,O=C(c1ccc2ccccc2c1)N1CCN(S(=O)(=O)c2ccccc2)CC1,inactive
14,Cc1ccc(S(=O)(=O)N2CCOCC2)cc1,inactive
15,COC(=O)c1ccc(C(=O)OC)c(NC(=S)N2CCOCC2)c1,inactive
16,CC(=O)c1ccc(N2CCN(S(=O)(=O)c3cc4c(cc3Cl)NC(=O)C4)CC2)cc1,1.83 µM [inhibitor] (active) and 5.17 µM [inhibitor] (active)
17,CCCN1CNc2c(c(=O)[nH]c(=S)n2CCC)C1,inactive
18,CCCN1CNc2c(c(=O)[nH]c(=S)n2CCc2c(C)cccc2C)C1,inactive
19,CCCN1CNc2c(c(=O)[nH]c(=S)n2CCc2ccccn2)C1,inactive
